# aSyn 5UTR act – Activators working through SNCA 5'UTR binding (MLPCN) | alpha-synuclein 5'UTR reporter, activators screen | activity score, % (tested at 7.5 µM), hits read low | 300,000 compounds, 7.1% hits; in the data active = activity score below about -60%
# An asterisk follows results filed as active. These entries were drawn from the full list.
SMILES,aSyn 5UTR act
Cc1nn(C)c(C(=O)Nc2ccc(Br)cc2F)c1Br,-110*
CCCCOc1ccc(-c2cn3ccccc3n2)cc1[N+](=O)[O-],-129*
N#Cc1cccc(-c2nnc(SCc3ccccc3C#N)o2)c1,-65*
Cc1c(NC(=O)c2ccc(Br)o2)cccc1C(=O)O,-86*
N/C(=N\OC(=O)COc1ccc2ccccc2c1Br)c1ccncc1,-92*
Cc1ccccc1NC(=O)c1ccc2c(c1)OCCO2,-157*
Cn1cccc1-c1nc2ccc([N+](=O)[O-])cc2[nH]1,-175*
Cc1ccsc1C(=O)NN=C1CCCCCC1,-127*
O=C(Nc1ccc2c(c1)OCO2)c1ccc(CN2CCOCC2)cc1,-104*
Cn1cccc1CNC(=O)Nc1ccc(Cl)c(Cl)c1,-212*
CCCCc1ccc(-c2nc(-c3ccncc3)no2)cc1,91
CCc1c(C)sc(NC(=O)c2ccco2)c1C#N,-104*
C/C(CC(=O)Nc1cc(C)ccn1)=N\NC(=O)C(=O)Nc1cccc(C)c1,-74*
CC(=O)Nc1ccc(C(=O)Cn2nnc3ccccc3c2=O)cc1,-66*

# Compound activity deposited in PubChem by Broad Institute.
